assay: CREB reporter modulators without forskolin, primary screen, cell-based, PC12, CRE-LacZ reporter, unstimulated (AID 1145); details: no forskolin, luminescence, 4.5 h, higher = more signal, called active from +8 up or from −8 down

z-score, inactive:
COC(=O)C(CC#Cc1ccc2c(c1)[C@]1(C(=O)N2)[C@H](c2ccc(O)cc2)N2[C@H](c3ccccc3)[C@H](c3ccccc3)OC(=O)[C@H]2[C@@H]1C(=O)N1CCCCCCC1)C(=O)OC -0.0515
CC(C)=CCCC(C)=CC(O)C1C=CC2C(=O)N(c3ccccc3)C(=O)C2N1Nc1ccccc1F (centres undefined) -0.0228
CN(C)CCCCNC(=O)[C@H]1C[C@H]2C(=O)N[C@@H](CCCC[N+](C)(C)C)C(=O)N2[C@H]1c1ccc(O)cc1 -1.2
CN(C)CCCNC(=O)[C@@H]1c2ccccc2C(=O)N(C2CCCCC2)[C@H]1c1ccc(CO)cc1 1.24
CC(C)CNC(=O)[C@@H]1c2ccccc2C(=O)N(C2CCCCC2)[C@H]1c1ccc(CO)cc1 -0.179
O=C1C2C=CC(C(O)c3ccco3)N(Nc3ccccc3)C2C(=O)N1c1ccccc1 (centres undefined) 0.0467
COc1ccc([Si](C)(C)[C@@H]2[C@@H](CCn3cc([C@H](O)c4ccccc4)nn3)O[C@]3(C(=O)N(c4ccccc4)c4ccccc43)[C@H]2C)cc1 1.6
CCCNC(=O)[C@@]1(Sc2ccc(C)cc2)CC(=O)N(C2CCCCC2)[C@@H]1c1ccc(CO)cc1I 0.272
COC(=O)C(CC#Cc1ccc2c(c1)[C@]1(C(=O)N2)[C@H](C(=O)Nc2nc3ccccc3s2)[C@H]2C(=O)O[C@H](c3ccccc3)[C@H](c3ccccc3)N2[C@@H]1c1ccc(OCCO)cc1)C(=O)OC 0.415

From PubChem BioAssay
